Source: PubChem BioAssay (National Center for Advancing Translational Sciences (NCATS))
FLuc counter: counter-screen for miR-21 project: firefly luciferase inhibitors or activators. P08659. purified FLuc, Km substrates, luminescence inhibition. Potency, µM (titrated, usually from 57.5 µM), inactives show at the highest dose activity change, negative = inhibition, usual class: inhibitors. 360,000 compounds, 6.9% hits. AID 588342;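 further: plate controls were vehicle for no effect and reference inhibitor for full effect; nearly all actives have a fitted effect of over 55% in size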
Target sequence (P08659 whole entry, looked up): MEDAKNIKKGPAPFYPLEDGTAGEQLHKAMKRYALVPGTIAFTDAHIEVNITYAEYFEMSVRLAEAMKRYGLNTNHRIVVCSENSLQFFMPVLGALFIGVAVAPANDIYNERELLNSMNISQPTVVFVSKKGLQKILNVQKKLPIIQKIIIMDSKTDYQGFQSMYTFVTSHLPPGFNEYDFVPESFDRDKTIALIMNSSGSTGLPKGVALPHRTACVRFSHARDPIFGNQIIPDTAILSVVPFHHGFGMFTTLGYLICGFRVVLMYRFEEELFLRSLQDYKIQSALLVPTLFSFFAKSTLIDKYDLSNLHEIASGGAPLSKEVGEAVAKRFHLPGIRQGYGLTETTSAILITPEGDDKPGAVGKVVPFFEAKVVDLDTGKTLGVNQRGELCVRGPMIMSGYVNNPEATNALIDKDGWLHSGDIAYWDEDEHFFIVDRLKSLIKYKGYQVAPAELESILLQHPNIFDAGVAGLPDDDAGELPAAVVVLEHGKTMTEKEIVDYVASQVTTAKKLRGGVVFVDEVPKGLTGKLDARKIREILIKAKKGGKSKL
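Purified P. pyralis luciferase, 10 nM final, with Km-level 10 uM D-luciferin and 10 uM ATP in 50 mM Tris acetate pH 7.5, 10 mM Mg acetate, 0.01% Tween-20, 0.05% BSA; 6-point qHTS titration about 60 µM downward; luminescence read.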
Luc counter: counter-screen: inhibitors of Kinase-Glo firefly luciferase; Q27757; Kinase-Glo luciferase, ATP luminescence, 8 min; Potency, µM (titrated, usually from 38.3 µM), inactives show top-dose activity change, negative = inhibition, actives largely listed as inhibitors; 200,000 compounds, 0.28% hits; further: on the % scale 0 is the no-effect control and ±100 the full control effect; nearly all actives have a fitted effect of over 60% in size
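Light output from Kinase-Glo luciferase with luciferin and 10 uM ATP in 50 mM imidazole pH 7.2, KCl, MgCl2, Tween 20, BSA; compound pin-delivered, 8-min ambient incubation, then luminescence read.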
ELG1 genotoxic: genotoxicity induction in ELG1-luciferase HEK293T cells. HEK293T ELG1-luciferase reporter, luminescence, 16 h. Potency, µM (top dose mostly 46 µM), without a hit: at the top dose activity change, positive = activation, most hits filed as activators. 330,000 compounds, 1.3% hits; further: % of control where 0% means no effect; nearly all actives have a fitted effect of over 60% in size
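ELG1-luciferase HEK293T cells, 2,000/well; compound pinned in; 16 hr, 37 °C, 5% CO2; ONE-Glo, 30 min RT; luminescence on CCD imager.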
Rab9 prom act: activates the Rab9 promoter; Potency, µM (doses to about 9.22 µM), inactives show top-dose activation, negative = inhibition, usual class: activators; Huh7 Rab9 promoter-luciferase reporter, luminescence, 24 h; 320,000 compounds, 2.8% hits; further: % of control where 0% means no effect; nearly all actives have a fitted effect of over 60% in size
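Cells were plated at 1500 per well in reduced-serum medium with 10% FBS and left 2 h. Compound in DMSO was then added for 24 h at 37 °C. Reporter signal was read by luminescence after 10 min with luciferase detection reagent.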
NPC1 promoter act: activates the NPC1 promoter | Huh7 NPC1 promoter luciferase reporter, 24 h | Potency, µM (titrated, usually from 9.22 µM), for inactives: at the highest dose activation, usual class: activators | 320,000 compounds, 2.4% hits; further: % of control where 0% means no effect; nearly all actives have a fitted effect of over 60% in size
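Stably transfected Huh7 (NPC1 promoter→luciferase), 1500 cells/well in Opti-MEM + 10% FBS, 2 h settle, then compound 24 h at 37 °C. Luminescence after 10 min with Amplite reagent.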
SMN2 splice enh: enhancers of SMN2 splice variant expression; HEK293 SMN2-luciferase splicing reporter, luminescence, 30-36 h; Potency, µM (doses to about 46.1 µM), without a hit: at the highest dose activity change, positive = activation, hits mostly activators; 210,000 compounds, 2.8% hits; further: % of control where 0% means no effect; nearly all actives have a fitted effect of over 55% in size
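HEK293 cells carry an SMN2 minigene-luciferase reporter in which exon 7 inclusion puts luciferase in frame. Cells were seeded at 2000 cells/well, attached for 10-12 hours, then exposed to compounds for 30-36 hours at 37C before ONE-Glo luminescence.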
* = called active by the depositor; ? = inconclusive; . = not tested or not shown; [ ] = remark or other dose. Most compounds without a hit are left out; they make up all but 7.5% or so of the library. The call rests on the fitted dose curve; in most records, active means well fitted curve in the direction sought with a large enough effect; inconclusive means small, poorly fitted or top-dose-only effect, or another doubt; inactive means no such curve, though single readings can be large; an effect the other way counts as inactive or inconclusive. Potency means the concentration at half of the fitted maximal effect.

SMILES	FLuc counter	Luc counter	ELG1 genotoxic	Rab9 prom act	NPC1 promoter act	SMN2 splice enh
CCOC(=O)c1ccc(-n2c(N)c(C(=O)NCc3ccco3)sc2=S)cc1	-19%	-6%	-5%	-1%	1%	4%
CCN(CC(=O)Nc1ccc(NC(C)=O)cc1)C(=O)c1ccccc1SCc1c(C)noc1C	4%	.	4%	0%	2%	.
O=C(CSc1nnc(-c2ccc(O)cc2)o1)Nc1cccc(O)c1	?	.	?	-1%	13%	.
CCC(N=c1cc(-c2ccc(OC)c(OC)c2)oc2ccc(C)cc12)C(=O)O (centres undefined)	-11%	1%	4%	-4%	-1%	3%
CCCCn1nnc(NC(=O)c2cc3ccccc3o2)n1	?	0%	6.5µM*	1.6µM*	3.2µM*	?
CCCc1cc(C(=O)Nc2cccc([N+](=O)[O-])c2)cs1	11µM*	.	14%	?	?	.
O=C(Nc1cccc(NC(=O)c2cccs2)c1)c1ccc2c(c1)OCCO2	7.6µM*	-6%	2%	30%	23%	.
O=C(Nc1nccs1)C1=COCCO1	.	.	7%	.	.	.
COc1cc(NC(=O)Cn2c(=O)n(Cc3ccccc3Cl)c(=O)c3cc(OC)c(OC)cc32)cc(OC)c1	-1%	.	.	.	.	-2%
CC(Sc1nnc(NCc2ccccc2)s1)C(=O)Nc1ccc2c(c1)C(=O)c1ccccc1C2=O (centres undefined)	?	-4%	8%	?	?	1.3µM*
COc1cc(/C=C2\SC(N)=NC2=O)ccc1O	?	.	-22%	-4%	1%	.
CCCn1nnc(NC(=O)c2ccc(-c3cccc(Cl)c3)o2)n1	17µM*	-4%	11%	?	29%	7%
CCOC(=O)c1cc(C)n(-c2ccccc2)c1C	15µM*	.	?	25%	0%	.
CC(=O)c1ccc(C(=O)N2CCCC(CNC(=O)c3ccccc3Cl)C2)cc1 (centres undefined)	-4%	.	6%	8%	-1%	.
COC1=C/C(=C/c2c(N)n3nc(CC(=O)N4CCCC4)sc3nc2=O)C=CC1=O	3%	.	0%	0%	2%	.
O=C(CSc1nnc(NC(=O)C2CC2)s1)Nc1ccc(F)cc1F	-1%	.	3%	9%	1%	.
Cc1ccc(S(=O)(=O)c2nnn3c2nc(N(C)Cc2ccccc2)c2cc(Cl)ccc23)cc1C	-1%	.	.	.	.	4%
CCOC(=O)c1c(C)c(C(=O)Nc2ccc(N(C)C)cc2)c(C)n1CC	15µM*	-3%	4%	4%	-13%	-7%
COc1cccc(/C=N/Nc2nn3cnnc3c3ccccc23)c1	11µM*	3.5µM*	8%	16%	25%	-4%
Cc1ccccc1Nc1cc(C(=O)NCc2ccco2)c2ccccc2n1	15µM*	2%	-7%	-4%	-6%	-9%
Cc1ccc(C2C=C(c3ccc(F)cc3)Nc3nc(CCCO)nn32)cc1 (centres undefined)	4%	.	.	.	.	-29%
O=C(C1CCCN(S(=O)(=O)c2ccc(Br)cc2)C1)N1CCN(Cc2ccccc2)CC1 (centres undefined)	1%	.	-16%	-7%	-13%	.
CC(=O)c1cccc(OCc2cc(C(=O)N3CC4C[C@@H]5CC3C[C@H](C4)C5)no2)c1	?	.	5%	-4%	-4%	.
O=C(Nc1ccc(Cl)cc1)N1CCOC12CCC1(CC2)OCCO1	17µM*	-1%	-1%	16%	3%	8%
Cn1cc(C(=O)c2ccccc2)cc1-c1nc2ccccc2n1C	-10%	-3%	-17%	-6%	0%	-10%
O=C1NC(=S)S/C1=C\C=C\c1ccc([N+](=O)[O-])o1	24µM*	.	?	-49%	-43%	.
O=S(=O)(c1ccc(Cl)c(NC(=S)N/N=C/c2ccc(O)cc2)c1)N1CCOCC1	17µM*	-1%	-6%	1%	-7%	-63%
